Active and inactive are the calls of the source. Rule for the calls: active = hit-call score of the fitted dose curve at least 0.9, where 1 is the maximum; inactive = score below 0.9.

Read-out in assay [1]: Interleukin-8 (IL8), CXCL8 (gene 3576)
Put plainly: BSK_CASM3C_IL8: BioMAP Diversity Plus: CASM3C Assay for Interleukin-8 (IL8) Biomarker Activity (AID 2283042).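 Note: IL-8 protein level quantified by ELISA.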 Particulars: primary human coronary artery smooth muscle cells; actives raise or lower the signal.

Read-out in assay [2]: Human Leukocyte Antigen - DR isotype (HLADR), HLA-DRA (gene 3122)
Put plainly: BSK_CASM3C_HLADR: BioMAP Diversity Plus: CASM3C Assay for Human Leukocyte Antigen - DR isotype (HLADR) Biomarker Activity (AID 2283043).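 Note: cell-surface HLA-DR protein level quantified by ELISA.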 Conditions: primary human coronary artery smooth muscle cells; actives raise or lower the signal.

Read-out in assay [3]: Macrophage colony-stimulating factor (MCSF), CSF1 (gene 1435)
Put plainly: BSK_CASM3C_MCSF: BioMAP Diversity Plus: CASM3C Assay for Macrophage colony-stimulating factor (MCSF) Biomarker Activity (AID 2283044).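 Note: M-CSF protein amount quantified by ELISA after 24 h exposure.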 Conditions: primary human coronary artery smooth muscle cells; actives raise or lower the signal.

Read-out in assay [4]: Low-density lipoprotein receptor (LDLR), LDLR (gene 3949)
Put plainly: BSK_CASM3C_LDLR: BioMAP Diversity Plus: CASM3C Assay for Low-density lipoprotein receptor (LDLR) Biomarker Activity (AID 2283045).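 Note: LDLR protein level on the cell surface quantified by ELISA.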 Particulars: primary human coronary artery smooth muscle cells; actives raise or lower the signal.

Read-out in assay [5]: Monocyte Chemoattractant Protein-1 (MCP1), CCL2 (gene 6347)
The assay can be described thus: BSK_CASM3C_MCP1: BioMAP Diversity Plus: CASM3C Assay for Monocyte Chemoattractant Protein-1 (MCP1) Biomarker Activity (AID 2283046).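 Note: MCP-1 level quantified by ELISA 24 h after dosing.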 Particulars: primary human coronary artery smooth muscle cells; actives raise or lower the signal.

The nature of assay [6]: BSK_CASM3C_Proliferation: Cell Proliferation Assessment in the BioMAP Diversity Plus: CASM3C Assay (AID 2283047).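 Note: sulforhodamine B total protein stain as relative cell number at 560 nm; sub-confluent cells exposed 48 h before staining; fitted both ways against DMSO so gain or loss of cell number.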 Particulars: primary human coronary artery smooth muscle cells.
Read-out in assay [7]: Monokine induced gamma interferon (MIG), CXCL9 (gene 4283)
Put plainly: BSK_CASM3C_MIG: BioMAP Diversity Plus: CASM3C Assay for Monokine induced gamma interferon (MIG) Biomarker Activity (AID 2283048).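 Note: MIG protein level measured by ELISA.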 Conditions: primary human coronary artery smooth muscle cells; actives raise or lower the signal.

Read-out in assay [8]: serum amyloid A (SAA), SAA1 (gene 6288)
Put plainly: BSK_CASM3C_SAA: BioMAP Diversity Plus: CASM3C Assay for serum amyloid A (SAA) Biomarker Activity (AID 2283049).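 Note: SAA protein level quantified by ELISA.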 Particulars: primary human coronary artery smooth muscle cells; actives raise or lower the signal.

A short description of assay [9]: BSK_CASM3C_SRB: Viability Assessment in the BioMAP Diversity Plus: CASM3C Assay (AID 2283050).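 Note: total protein by SRB staining as cytotoxicity measure in parallel cultures; cells exposed to compound for 24 h.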 Particulars: primary human coronary artery smooth muscle cells.
Read-out in assay [10]: Thrombomodulin, THBD (gene 7056)
Put plainly: BSK_CASM3C_Thrombomodulin: BioMAP Diversity Plus: CASM3C Assay for Thrombomodulin Biomarker Activity (AID 2283051).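 Note: thrombomodulin protein level measured by ELISA 24 h after dosing.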 Particulars: primary human coronary artery smooth muscle cells; actives raise or lower the signal.

In the case of `Cc1cnc(C2=NC(C)(C(C)C)C(=O)N2)c(C(=O)O)c1` (stereo not given), the result in [1], in assay [2], in [3], in [4], in assay [5] and in [6] was inactive. Also, the result in [7], in assay [8], in assay [9] and in assay [10] was inactive.
Turning to `Nc1c(Cl)c(Cl)nc(C(=O)O)c1Cl`, the outcome in assay [1], in assay [2], in assay [3], in assay [4], in [5] and in assay [6] was inactive. The result in [7], in [8], in [9] and in assay [10] was inactive.
In general, AC50 refers to the concentration giving half of the maximal activity seen. With `Cc1ccc(N=CN(C)C=Nc2ccc(C)cc2C)c(C)c1`, the outcome in [1], in assay [2], in assay [4], in [5] and in assay [7] was inactive. The AC50 in assay [3] was 29.6 µM (active); in assay [6] it was 30.4 µM (active); in assay [8], 28.7 µM (active); in assay [9], 28.5 µM (active); in assay [10] it was 31.6 µM (active).
As for `COP(=S)(OC)Oc1ccc([N+](=O)[O-])c(C)c1`, the result in [1], in assay [2], in assay [3], in [4], in [5] and in [6] was inactive. Also, the result in assay [7], in [8], in assay [9] and in [10] was inactive.
Take `CC(C)=CC1C(C(=O)OCc2coc(Cc3ccccc3)c2)C1(C)C` (stereo not given): the outcome in [1], in assay [2], in assay [3], in [4], in [5] and in assay [7] was inactive. Besides, the outcome in assay [8] and in [9] was inactive. The AC50 is 24.6 µM (active) in assay [6] and 20 µM (active) in [10].
For `CCNC(=O)NC(=O)C(C#N)=NOC`, the outcome in assay [1], in assay [2], in [3], in assay [4], in assay [6] and in assay [7] was inactive. In addition, the outcome in assay [8] and in assay [9] was inactive. The half-maximal activity concentration (AC50) is 1.98 µM (active) in assay [5] and 15.9 µM (active) in assay [10].
As for `CCN(CC)C(=O)C(C)Oc1cccc2ccccc12` (stereo not given), the result in assay [1], in assay [2], in assay [3], in assay [4], in assay [5] and in assay [7] was inactive. Moreover, the outcome in [8] and in assay [9] was inactive. In addition, the AC50 was 0.531 µM (active) in assay [6] and 0.148 µM (active) in assay [10].
With `CC(C)Nc1nc(Cl)nc(NC(C)C)n1`, the outcome in assay [1], in assay [2], in assay [3], in assay [4], in [5] and in assay [6] was inactive. In addition, the outcome in [7], in assay [8], in [9] and in assay [10] was inactive.
Turning to `Cc1cc(C)nc(Nc2ccccc2)n1`, the outcome in assay [1], in assay [2], in assay [3], in [4], in assay [5] and in [6] was inactive. Further, the result in assay [7], in [8], in [9] and in [10] was inactive.
With `O=C(Nc1ccccc1-c1ccc(Cl)cc1)c1cccnc1Cl`, the outcome in assay [1], in assay [2], in assay [3], in assay [4], in assay [5] and in assay [6] was inactive. Also, the outcome in assay [7], in [8], in assay [9] and in assay [10] was inactive.
Take `CC(C)(C)C(=O)C(Oc1ccc(Cl)cc1)n1cncn1` (stereo not given): the result in assay [1], in assay [2], in assay [3], in assay [4], in assay [5] and in [6] was inactive. The result in assay [7], in [8], in assay [9] and in [10] was inactive.
Regarding `COc1cc(Cl)c(OC)cc1Cl`, the outcome in [1], in assay [2], in [3], in [4], in assay [5] and in [6] was inactive. The result in assay [7], in [8], in assay [9] and in assay [10] was inactive.
Consider `Cc1nc(N(C)C)nc(OC(=O)N(C)C)c1C`, for which the result in assay [1], in assay [2], in assay [3], in [4], in [5] and in assay [6] was inactive. For the same compound, the outcome in [7], in assay [8], in assay [9] and in assay [10] was inactive.
`CS(=O)(=O)c1ccc(C(=O)C2C(=O)CCCC2=O)c([N+](=O)[O-])c1`: the outcome in [1], in assay [2], in [3], in [4], in [5] and in assay [6] was inactive. Further, the result in [7], in assay [8], in [9] and in assay [10] was inactive.
Turning to `CC(C)N1C(=O)N(c2ccccc2)CSC1=NC(C)(C)C`, the result in [1], in assay [2], in assay [3], in assay [4], in assay [5] and in assay [7] was inactive. Further, the outcome in [8] and in assay [9] was inactive. Further, the AC50 in [6] was 30 µM (active); in assay [10], 27.3 µM (active).
On to `CC1(C)C(C=C(Cl)Cl)C1C(=O)OC(C#N)c1cccc(Oc2ccccc2)c1` (stereo not given), for which the outcome in assay [1], in [2], in [3], in assay [4], in assay [5] and in assay [6] was inactive. For the same compound, the result in assay [7], in assay [8], in assay [9] and in [10] was inactive.
As for `CCN(CC)c1nc(C)cc(OP(=S)(OC)OC)n1`, the outcome in assay [1], in [3], in assay [4], in assay [5], in [6] and in assay [7] was inactive. In addition, the outcome in [8] and in assay [9] was inactive. Besides, the AC50 in assay [2] was 11.8 µM (active); in [10], 20 µM (active).
In the case of `COCC(=O)N(c1c(C)cccc1C)C(C)C(=O)OC` (stereo not given), the result in assay [1], in assay [2], in assay [3], in assay [4], in assay [5] and in assay [6] was inactive. For the same compound, the outcome in assay [7], in [8], in assay [9] and in [10] was inactive.

The record behind these values is PubChem BioAssay (EPA / NIEHS).
